Pf growth 96h: P. falciparum growth inhibition at 96 hours. 6.9% of 320,000 active. Potency, µM (highest dose often 28.7 µM), for inactives: at the top dose activity change, negative = inhibition, hits mostly inhibitors. P. falciparum luciferase reporter growth, 96 h. AID 504834; also: potency is read from the fitted curve at half-maximal effect; % is scaled to controls: 0 for no effect and ±100 for the full control effect
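Luminescence readout: decreased luciferase signal marks inhibited growth of reporter-expressing P. falciparum in infected red cells (2% hematocrit, 0.05% parasitemia final), exposed to compound two generations (96 h, 37 C, 5% CO2).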
Pf growth 48h: inhibits P. falciparum growth in the first generation, 48 h. P. falciparum luciferase growth in erythrocytes, 48 h. Potency, µM (titrated, usually from 28.7 µM), without a hit: at the highest dose activity change, negative = inhibition, usual class: inhibitors. 5.9% of 310,000 active. AID 504832; also: potency is read from the fitted curve at half-maximal effect; % is scaled to controls: 0 for no effect and ±100 for the full control effect
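A one-generation exposure of luciferase-tagged malaria parasites in RPMI 1640/Albumax erythrocyte culture, 37 C and 5% CO2. Inhibition is inferred from decreased luminescence after adding detection reagent.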
LmPK inh: LmPK (Leishmania mexicana) enzyme inhibition; Q27686; purified LmPK, Kinase-Glo ATP luminescence, 1 h; Potency, µM (top dose mostly 57.5 µM), for inactives: top-dose activity change, negative = inhibition, usual class: inhibitors; 0.37% of 290,000 active; also: potency is read from the fitted curve at half-maximal effect; % is scaled to controls: 0 for no effect and ±100 for the full control effect
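Pyruvate kinase activity monitored as ATP production (luciferase luminescence). Conditions: 0.1 nM enzyme, 0.5 mM PEP, 0.1 mM ADP, 1 h, RT; normalized against uninhibited and no-enzyme wells.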
Shiga toxin inh: Shiga toxin inhibition. Vero cells, Shiga toxin protein synthesis inhibition reporter. inhibition, % at 38.7 µM. 9.2% of 290,000 active. AID 2315; in the data active = inhibition mostly above about 28%, no sharp cut-off; inactive = mostly below about 43%; also: 0% is about no effect
Cycloheximide cs: affects cycloheximide protein synthesis inhibition readout, counter-screen | cell reporter, cycloheximide protein synthesis inhibition counterscreen | max response, % | 12% of 300,000 active; in the data active = max response mostly above about 13%, no sharp cut-off; inactive = mostly below about 14%; also: read at 38.3 µM for the half of the compounds with a filed dose; 0% is about no effect
CLK4 ADP-Glo: CLK4 (human) kinase inhibition, ADP-Glo confirmation. recombinant Clk4, RS peptide, ADP-Glo luminescence. AID 1969. 80% of 65 active. Potency, µM (series often up to 80 µM), for the others: top-dose activity, negative = inhibition, most hits filed as inhibitors. shares compounds with Pf growth 48h
Target sequence (Q9HAZ1 whole entry, looked up): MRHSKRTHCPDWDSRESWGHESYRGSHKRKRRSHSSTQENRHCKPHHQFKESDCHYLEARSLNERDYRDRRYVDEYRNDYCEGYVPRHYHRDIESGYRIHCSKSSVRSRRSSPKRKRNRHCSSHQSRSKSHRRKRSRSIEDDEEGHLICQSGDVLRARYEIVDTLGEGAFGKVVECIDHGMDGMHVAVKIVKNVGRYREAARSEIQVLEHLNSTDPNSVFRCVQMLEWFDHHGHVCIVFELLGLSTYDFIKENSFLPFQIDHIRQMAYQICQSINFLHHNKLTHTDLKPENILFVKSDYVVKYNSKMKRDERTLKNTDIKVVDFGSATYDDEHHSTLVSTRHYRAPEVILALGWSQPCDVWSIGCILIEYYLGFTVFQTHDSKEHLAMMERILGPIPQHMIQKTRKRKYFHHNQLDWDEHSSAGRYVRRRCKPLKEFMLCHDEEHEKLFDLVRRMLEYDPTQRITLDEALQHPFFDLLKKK
CLK4 cf ADP-FP: confirmation of human CDC-like kinase 4 (CLK4) inhibitors | shares compounds with Pf growth 48h | recombinant Clk4, ADP Transcreener FP, RS peptide | Potency, µM (top dose mostly 80 µM), without a hit: at the top dose activity, negative = inhibition, actives largely listed as inhibitors | 70% of 65 active | AID 1983
* marks the source's active call; other numbers are inactive results; ? = inconclusive; nt = not tested or not shown; [ ] = remark or other dose. The list is not random: actives were taken first. Their share in the collection is about 22%. Unless noted, calls follow the shape of the dose curve; as a rule, active = well fitted curve in the direction sought with a large enough effect; inconclusive = small, poorly fitted or top-dose-only effect, or another doubt; inactive = no such curve, though single readings can be large; an effect the other way counts as inactive or inconclusive.

SMILES | Pf growth 96h | Pf growth 48h | LmPK inh | Shiga toxin inh | Cycloheximide cs | CLK4 ADP-Glo | CLK4 cf ADP-FP
COCCN(C(=O)COC(=O)CCC(=O)c1cccs1)c1c(N)n(Cc2ccccc2)c(=O)[nH]c1=O | 51% | 32% | nt | nt | nt | nt | nt
O=C(CSc1nc2ccc([N+](=O)[O-])cc2s1)c1ccc2ccccc2c1 | 11% | 5% | -1% | -9 | -1 | nt | nt
CC1(C)CC(NS(=O)(=O)c2ccc(C(C)(C)C)cc2)CC(C)(C)N1 | 296% | 3% | 1% | -11 | -2 | nt | nt
COc1cccc(-c2cc3nc4c(c(N5CCC6(CC5)OCCO6)n3n2)CCC4)c1 | ? | ? | -2% | 17 | 11 | nt | nt
Cc1nn(-c2ccccc2)c2[nH]c(=O)c(CNc3ccc(N4CCOCC4)cc3)cc12 | 2% | ? | 4% | -2 | -1 | nt | nt
Cc1ccc(C(=O)N2CCCC(Nc3ccc(F)cc3)C2)cc1C (configuration not stated) | 0% | ? | -7% | -5 | 7 | nt | nt
Cc1cccnc1NC(=O)c1ccc2c(c1)NC(=O)C(C)S2 (configuration not stated) | 20% | -1% | nt | nt | nt | nt | nt
COc1cccc(-c2ccc3ncnc(NCc4cccnc4)c3c2)c1 | ? | ? | nt | nt | nt | 2.5µM* | 4.5µM*
Cc1cccc(CNc2ncnc3ccc(-c4ccc5c(c4)OCO5)cc23)c1 | 3.3µM* | 5.9µM* | nt | nt | nt | 0.11µM* | 0.1µM*
CN(Cc1ccco1)c1ncnc2ccc(-c3cccc(Cl)c3)cc12 | 9.3µM* | 6.6µM* | nt | nt | nt | 1.4µM* | 1.6µM*
O=C(O[C@@H]1OC2COC(=O)c3cc(O)c(O)c(O)c3-c3c(cc(O)c(O)c3O)C(=O)O[C@@H]([C@H]1O)[C@@H]2O)c1cc(O)c(O)c(O)c1 | -102% | -11% | -28% | -12 | -2 | nt | nt
CCOc1cccc(OCCNC2CCCC2)c1 | ? | -26% | 3% | 1 | -3 | nt | nt
c1ccc(Oc2cnc3ccccc3n2)cc1 | 3% | 10% | -1% | 35 | 21 | nt | nt
Cc1ccc(S(=O)(=O)CCN2CCC(n3cccc3)CC2)cc1 | 24% | -10% | 3% | 2 | 2 | nt | nt
c1csc(CNc2ncnc3ccc(-c4ccoc4)cc23)c1 | ? | ? | nt | nt | nt | 0.22µM* | 0.25µM*
Cc1csc(CNc2ncnc3ccc(-c4ccc5c(ccn5C)c4)cc23)c1 | 5.9µM* | 3.7µM* | nt | nt | nt | 14µM* | 40µM*
Cn1cc(/C=N/NC(N)=S)c2ccccc21 | ? | 2% | -11% | 15 | 14 | nt | nt
Cc1cccc(CNc2ncnc3ccc(-c4ccccc4Cl)cc23)c1 | 1.5µM* | 5.2µM* | nt | nt | nt | 7.9µM* | ?
Cc1cccc(CNc2ncnc3ccc(-c4cccc(Cl)c4)cc23)c1 | 4.1µM* | 6.6µM* | nt | nt | nt | 13µM* | ?
Cc1cnc(CNC(=O)C2CCC(=O)N(CCc3cccc(F)c3)C2)[nH]1 (configuration not stated) | -14% | ? | 1% | -6 | -2 | nt | nt
CCOC(=O)Cc1c(C)nc2c(-c3ccc(OC)cc3)c(C)nn2c1C | nt | ? | 2% | -3 | 6 | nt | nt
O=C(NC(=S)Nc1ccc2oc(=O)ccc2c1)c1cccc(Cl)c1 | 20% | 7% | 1% | -6 | -2 | nt | nt
Fc1cccc(CNc2ncnc3ccc(-c4ccccc4Cl)cc23)c1 | 2.1µM* | 5.9µM* | nt | nt | nt | 7.9µM* | 10µM*
CN(Cc1ccco1)c1ncnc2ccc(-c3ccc4c(c3)OCO4)cc12 | ? | ? | nt | nt | nt | 0.063µM* | 0.05µM*
Cc1cccc(-c2ccc3ncnc(NCc4cccc(F)c4)c3c2)c1 | 1.3µM* | 0.042µM* | nt | nt | nt | 4µM* | 7.9µM*
SMILES | Pf growth 96h | Pf growth 48h | LmPK inh | Shiga toxin inh | Cycloheximide cs | CLK4 ADP-Glo | CLK4 cf ADP-FP
Cc1cccc(-c2ccc3ncnc(N(C)Cc4ccco4)c3c2)c1 | ? | 12µM* | nt | nt | nt | 2.5µM* | 3.2µM*
O=C(NCCCN1CCOCC1)C(=O)N/N=C/c1ccccc1O | 12% | ? | 0% | 2 | 3 | nt | nt
CN(Cc1ccco1)c1ncnc2ccc(-c3ccc4c(ccn4C)c3)cc12 | 9.3µM* | 10µM* | nt | nt | nt | 14µM* | ?
Fc1cccc(CNc2ncnc3ccc(-c4cccnc4)cc23)c1 | 15µM* | ? | nt | nt | nt | 2.8µM* | 6.3µM*
Cc1cccc(-c2ccc3ncnc(NCc4cc(C)cs4)c3c2)c1 | 9.3µM* | 12µM* | nt | nt | nt | 14µM* | ?
c1cncc(CNc2ncnc3ccc(-c4ccco4)cc23)c1 | ? | ? | nt | nt | nt | 2.8µM* | 8.9µM*
c1csc(CNc2ncnc3ccc(-c4ccc5c(c4)OCO5)cc23)c1 | ? | ? | nt | nt | nt | 0.071µM* | 0.045µM*
Cc1csc(CNc2ncnc3ccc(-c4cccc(Cl)c4)cc23)c1 | 2.3µM* | 7.4µM* | nt | nt | nt | 13µM* | ?
Cc1csc(CNc2ncnc3ccc(-c4ccco4)cc23)c1 | 7% | ? | nt | nt | nt | -2% | -9%
O=C(Nc1ccc(F)cc1)C1C(c2ccccc2)C1(Cl)Cl (configuration not stated) | -1% | -10% | -1% | 10 | -1 | nt | nt
O=C(c1ccc(S(=O)(=O)N2CCc3ccccc3C2)cc1)N1CCCCC1 | 12%[5.75 µM] | ? | 2% | 1 | -1 | nt | nt

Screening results from PubChem.
